{"source": "PubChem BioAssay AID1159554", "about": "(Broad Institute, 2015)", "note": "In all, about 94,000 compounds went through this assay and about 2,100 (2.2%) were called active. Rule as the data show it: active = activity change below about -80%; inconclusive = no clear call, values can overlap the other calls; inactive = above that. The full list was thinned out, with actives kept by preference."}
{"assay": "Dd2 malaria parasite growth inhibition – SYBR Green fluorescence, single dose replicates, primary screen (AID 1159554)", "settings": "P. falciparum Dd2 growth, 72 h, at 10 µM, stronger effect = lower value"}
{"smiles": "O=C(Cc1ccncc1)N1C[C@@H]2N[C@H](C1)C2c1ccc(-c2ccc(F)cc2)cc1", "note": "(stereo partly drawn)", "activity change": "-75.3% (inactive)"}
{"smiles": "O=C([C@@H]1[C@@H](CO)[C@@H]2Cn3c(ccc(-c4cncnc4)c3=O)[C@@H]2N1C(=O)C1CCC1)N1CCCCC1", "activity change": "34% (inactive)"}
{"smiles": "COc1ccc2c3c([nH]c2c1)[C@@H](CO)N(C(=O)Cc1ccccc1)CC31CCN(C)CC1", "activity change": "-55.8% (inactive)"}
{"smiles": "Cc1ccc(S(=O)(=O)Nc2ccc3c(c2)C(=O)N([C@H](C)CO)C[C@@H](C)[C@H](CN(C)Cc2ccccc2)OCCCC[C@H](C)O3)cc1", "activity change": "-43.7% (inactive)"}
{"smiles": "C[C@@H]1CN([C@@H](C)CO)C(=O)c2cc(NC(=O)Cc3ccccc3)ccc2O[C@@H](C)CCCCO[C@H]1CN(C)C(=O)Nc1cccc2ccccc12", "activity change": "-86.1% (active)"}
{"smiles": "C[C@@H]1CN([C@H](C)CO)C(=O)Cc2cc(NC(=O)Nc3ccccc3)ccc2O[C@H]1CN(C)Cc1ccc(Cl)c(Cl)c1", "activity change": "-5.47% (inactive)"}
{"smiles": "CCCNC(=O)N1CC2(CCN(C(=O)C3CC3)CC2)c2c([nH]c3cc(OC)ccc23)[C@H]1CO", "activity change": "-26.2% (inactive)"}
{"smiles": "C/C=C/c1ccccc1[C@@H]1[C@@H](C#N)N(c2nc(CC)cs2)[C@@H]1CO", "activity change": "-18.3% (inactive)"}
{"smiles": "Cc1noc(C)c1S(=O)(=O)Nc1ccc2c(c1)C(=O)N([C@@H](C)CO)C[C@H](C)[C@H](CN(C)Cc1ccc(C(=O)Nc3ccccc3N)cc1)O2", "activity change": "-52.6% (inactive)"}
{"smiles": "Cc1noc(C)c1S(=O)(=O)Nc1ccc2c(c1)C(=O)N([C@@H](C)CO)C[C@@H](C)[C@H](CN(C)C(=O)Nc1cccc3ccccc13)O2", "activity change": "16.8% (inactive)"}
{"smiles": "C[C@@H]1CCCCO[C@@H](CN(C)C(=O)Nc2ccc(F)cc2)[C@H](C)CN([C@H](C)CO)C(=O)c2cc(NC(=O)Nc3cccc4ccccc34)ccc2O1", "activity change": "-24.3% (inactive)"}
{"smiles": "O=C1CN(S(=O)(=O)c2ccccc2)C[C@H]2[C@H](c3ccc(C4=CCCC4)cc3)[C@@H](CO)N12", "activity change": "5.25% (inactive)"}
{"smiles": "N#C[C@@H]1[C@H](c2ccccc2-c2ccccc2)[C@H](CO)N1c1ncc(-c2ccccc2)s1", "activity change": "-4.56% (inactive)"}
{"smiles": "CC(C)NC(=O)N(C)C[C@@H]1OCCCC[C@@H](C)Oc2ccc(NC(=O)CCCN(C)C)cc2C(=O)N([C@@H](C)CO)C[C@@H]1C", "activity change": "-5.33% (inactive)"}
{"smiles": "CCCNC(=O)N(C)C[C@H]1Oc2cc(-c3ccncc3)ccc2S(=O)(=O)N([C@H](C)CO)C[C@H]1C", "activity change": "70.9% (inactive)"}
{"smiles": "C[C@@H]1CN([C@H](C)CO)C(=O)c2c(c3ccccc3n2C)-c2ccccc2CO[C@H]1CN(C)Cc1ccc(F)cc1", "activity change": "-83.8% (active)"}
{"smiles": "C[C@@H]1CN([C@H](C)CO)C(=O)c2c(c3ccccc3n2C)-c2ccccc2CO[C@H]1CN(C)S(=O)(=O)c1ccccc1F", "activity change": "-58.8% (inactive)"}
{"smiles": "COc1ccc(NC(=O)N(C)C[C@H]2Oc3c(NC(=O)NC(C)C)cccc3C(=O)N([C@@H](C)CO)C[C@H]2C)cc1", "activity change": "-84.2% (active)"}
{"smiles": "COc1ccc(NC(=O)Nc2ccc3c(c2)C(=O)N([C@H](C)CO)C[C@@H](C)[C@H](CN(C)Cc2ccc(Cl)c(Cl)c2)OCCCC[C@@H](C)O3)cc1", "activity change": "-83.8% (active)"}
{"smiles": "C[C@@H]1CN([C@@H](C)CO)S(=O)(=O)c2ccc(C#Cc3ccccc3)cc2O[C@@H]1CN(C)C(=O)Nc1ccccc1", "activity change": "-58.2% (inactive)"}
{"smiles": "CC(=O)N1[C@H](CN(C)S(=O)(=O)c2ccccc2)[C@H](c2ccccc2)[C@@H]1CO", "activity change": "4.68% (inactive)"}
{"smiles": "CCCN(C)C[C@H]1OCCCC[C@H](C)Oc2ccc(NS(=O)(=O)c3ccc(C)cc3)cc2C(=O)N([C@@H](C)CO)C[C@H]1C", "activity change": "-65.3% (inactive)"}
{"smiles": "O=C(Cc1ccccc1)N1C[C@@H]2[C@H](c3ccccc31)[C@@H](CO)N2C(=O)C1CC1", "activity change": "-0.357% (inactive)"}
{"smiles": "O=C(N[C@H]1CC[C@@H](CCNS(=O)(=O)Cc2ccccc2)O[C@H]1CO)c1ccccc1F", "activity change": "-32.4% (inactive)"}
{"smiles": "C[C@H]1CN([C@@H](C)CO)S(=O)(=O)c2ccc(C#Cc3ccccc3F)cc2O[C@@H]1CN(C)C(=O)c1ccc2c(c1)OCO2", "activity change": "-86.6% (active)"}
{"smiles": "C[C@H](CO)N1C[C@H](C)[C@@H](CN(C)CC2CCCCC2)Oc2ccc(NS(=O)(=O)c3cccs3)cc2CC1=O", "activity change": "-7.92% (inactive)"}
{"smiles": "CCC(=O)N1CC2(C1)CN(Cc1ccccc1Cl)[C@@H](CO)c1[nH]c3cc(OC)ccc3c12", "activity change": "-91.3% (active)"}
{"smiles": "Cn1cnc(CCNC(=O)C[C@H]2CC[C@@H]3[C@H](COC[C@H](O)CN3C(=O)C3CC3)O2)c1", "activity change": "-3% (inactive)"}
{"smiles": "CCC(=O)N1CCC2(CC1)CN(Cc1ccc(Cl)cc1)[C@@H](CO)c1[nH]c3cc(OC)ccc3c12", "activity change": "-90.6% (active)"}
{"smiles": "Cc1ccc(S(=O)(=O)N(C)C[C@@H]2OCCCC[C@@H](C)Oc3ccc(NS(=O)(=O)c4ccccc4)cc3C(=O)N([C@H](C)CO)C[C@@H]2C)cc1", "activity change": "-57.4% (inactive)"}
{"smiles": "C[C@@H]1CCCCO[C@@H](CN(C)Cc2ccc3c(c2)OCO3)[C@@H](C)CN([C@@H](C)CO)C(=O)c2cc(NC(=O)Nc3ccccc3)ccc2O1", "activity change": "-36.8% (inactive)"}
{"smiles": "CCCN(C)C[C@H]1OCCCC[C@@H](C)Oc2ccc(NC(=O)Nc3ccc(F)cc3)cc2C(=O)N([C@@H](C)CO)C[C@H]1C", "activity change": "-91.5% (active)"}
{"smiles": "C[C@H](CO)N1C[C@H](C)[C@@H](CN(C)C(=O)C2CC2)Oc2cc(-c3cccc(C#N)c3)ccc2S1(=O)=O", "activity change": "-26.1% (inactive)"}
{"smiles": "COc1ccc(S(=O)(=O)N(C)C[C@@H]2OCCCC[C@H](C)Oc3ccc(NC(=O)Nc4ccccc4)cc3C(=O)N([C@@H](C)CO)C[C@H]2C)cc1", "activity change": "-79.2% (inactive)"}
{"smiles": "C[C@@H]1CN([C@H](C)CO)C(=O)c2cccc(NC(=O)CCCCCC(=O)Nc3ccccc3N)c2O[C@H]1CN(C)Cc1ccc(Oc2ccccc2)cc1", "activity change": "-91.8% (active)"}
{"smiles": "CN1C(=O)c2cc(NC(=O)C3CCCC3)ccc2OC[C@H]2O[C@H](CC(=O)NCc3ccccc3F)CC[C@H]21", "activity change": "-16.4% (inactive)"}
{"smiles": "CCNC(=O)C[C@@H]1CC[C@@H]2[C@@H](COc3ccc(NC(=O)c4cccc(C(F)(F)F)c4)cc3C(=O)N2C)O1", "activity change": "-22.5% (inactive)"}
{"smiles": "COc1cccc(C#Cc2cnc3c(c2)C(=O)N([C@@H](C)CO)C[C@H](C)[C@@H](CN(C)C(=O)C2CCC2)O3)c1", "activity change": "-74.6% (inactive)"}
{"smiles": "COCC(=O)N1C[C@@H](C)[C@H](OC)CN(C)C(=O)c2ccc(NC(=O)c3ccc(F)cc3)cc2OC[C@H]1C", "activity change": "12.6% (inactive)"}
{"smiles": "C[C@@H]1CN([C@H](C)CO)C(=O)c2cccc(NC(=O)c3cnccn3)c2O[C@@H]1CN(C)Cc1ccc(C(=O)Nc2ccccc2N)cc1", "activity change": "-88.3% (active)"}
{"smiles": "CO[C@H](CN(C)C(=O)c1cnccn1)[C@@H](C)CN([C@@H](C)CO)S(=O)(=O)c1ccc(C)cc1", "activity change": "25.3% (inactive)"}
{"smiles": "CO[C@H]1CN(C)C(=O)c2ccc(NC(C)=O)cc2OC[C@@H](C)NC[C@H]1C", "activity change": "19.5% (inactive)"}
{"smiles": "C[C@@H]1CCCCO[C@@H](CN(C)C(=O)Nc2cccc3ccccc23)[C@H](C)CN([C@@H](C)CO)C(=O)c2cc(NS(=O)(=O)c3ccccc3)ccc2O1", "activity change": "-2.21% (inactive)"}
{"smiles": "O=C(C1CCCC1)N1[C@@H](CO)[C@@H](c2ccccc2)C12CN(Cc1ccc(F)cc1)C2", "activity change": "-28% (inactive)"}
{"smiles": "C[C@@H]1CCCCO[C@H](CN(C)C(=O)Nc2cccc3ccccc23)[C@H](C)CN([C@@H](C)CO)C(=O)c2cc(NC(=O)CCCN(C)C)ccc2O1", "activity change": "0.619% (inactive)"}
{"smiles": "C[C@@H]1CN([C@@H](C)CO)C(=O)c2cc(/C=C/c3ccccc3)cnc2O[C@H]1CN(C)C(=O)C1CCC1", "activity change": "-56.3% (inactive)"}
{"smiles": "C[C@@H]1CCCCO[C@H](CN(C)Cc2ccccc2)[C@@H](C)CN([C@@H](C)CO)C(=O)c2cc(NC(=O)Nc3ccc(F)cc3)ccc2O1", "activity change": "-73.3% (inactive)"}
{"smiles": "CCCN(C)C[C@@H]1OCCCC[C@@H](C)Oc2ccc(NC(=O)Nc3ccc(C(F)(F)F)cc3)cc2C(=O)N([C@H](C)CO)C[C@H]1C", "activity change": "-75.7% (inactive)"}
{"smiles": "Cc1ccc(S(=O)(=O)Nc2ccc3c(c2)C(=O)N([C@H](C)CO)C[C@H](C)[C@@H](CN(C)C(=O)Nc2ccc4c(c2)OCO4)OCCCC[C@@H](C)O3)cc1", "activity change": "-34.5% (inactive)"}
{"smiles": "C[C@@H]1CN([C@@H](C)CO)C(=O)c2cc(NS(=O)(=O)c3cccs3)ccc2O[C@@H](C)CCCCO[C@@H]1CN(C)C(=O)NC1CCCCC1", "activity change": "-14% (inactive)"}
{"smiles": "CCC(=O)N1[C@@H](CO)[C@@H](c2ccccc2)C12CN(C(=O)c1cnccn1)C2", "activity change": "-2.84% (inactive)"}
{"smiles": "O=C(Nc1ccc(F)cc1)N[C@H]1C=C[C@@H](CC(=O)N2CCOCC2)O[C@H]1CO", "activity change": "-16.7% (inactive)"}
{"smiles": "O=C(C[C@@H]1C=C[C@@H](NS(=O)(=O)c2ccccc2)[C@@H](CO)O1)NCc1ccccc1F", "activity change": "8.12% (inactive)"}
{"smiles": "CCC(=O)N(C)C[C@H]1Oc2cc(/C=C/c3ccccc3)ccc2S(=O)(=O)N([C@H](C)CO)C[C@H]1C", "activity change": "-20.8% (inactive)"}
{"smiles": "O=C(N[C@@H]1C=C[C@@H](CC(=O)N2CCOCC2)O[C@H]1CO)c1ccccn1", "activity change": "35.5% (inactive)"}
{"smiles": "C[C@H]1CN([C@@H](C)CO)C(=O)c2c(c3ccccc3n2C)-c2ccccc2CO[C@H]1CN(C)S(=O)(=O)c1ccc(C#N)cc1", "activity change": "-85.2% (active)"}
{"smiles": "C/C=C/c1ccc([C@H]2[C@@H](CO)N(C(=O)NCCC)[C@H]2CN(C)C(C)=O)cc1", "activity change": "0.514% (inactive)"}
{"smiles": "C[C@@H]1CCCCO[C@H](CN(C)C(=O)CCC(F)(F)F)[C@H](C)CN([C@@H](C)CO)C(=O)c2cc(NC(=O)CCCCCC(=O)Nc3ccccc3N)ccc2O1", "activity change": "-41% (inactive)"}
{"smiles": "COc1ccc2c3c([nH]c2c1)[C@@H](CO)N(C(C)=O)CC31CN(C(=O)Nc2ccc(F)cc2)C1", "activity change": "-0.229% (inactive)"}
{"smiles": "COc1cccc(CNC(=O)[C@@H]2[C@@H](CO)[C@@H]3Cn4c(ccc(-c5cccnc5)c4=O)[C@@H]3N2C)c1", "activity change": "8.71% (inactive)"}
